Test results published in PubChem BioAssay AID901 (National Center for Advancing Translational Sciences (NCATS), 2007).
The whole screen tested about 120,000 compounds, of which fewer than 10 were called active. Inconclusive results (about 4%) are left out. Calls follow the shape of the dose curve; as a rule, active = well fitted curve in the direction sought with a large enough effect in the signal ratio (not every such curve was filed as active); inconclusive = small, poorly fitted or top-dose-only effect, or a change in a side signal; inactive = no such curve, though single readings can be large or run the other way; the % refers to the signal ratio. The list is a sample of the results.

Molecular target: Inositol monophosphatase 1 (Rattus norvegicus) (UniProt P97697)
Sequence (P97697 whole entry, looked up): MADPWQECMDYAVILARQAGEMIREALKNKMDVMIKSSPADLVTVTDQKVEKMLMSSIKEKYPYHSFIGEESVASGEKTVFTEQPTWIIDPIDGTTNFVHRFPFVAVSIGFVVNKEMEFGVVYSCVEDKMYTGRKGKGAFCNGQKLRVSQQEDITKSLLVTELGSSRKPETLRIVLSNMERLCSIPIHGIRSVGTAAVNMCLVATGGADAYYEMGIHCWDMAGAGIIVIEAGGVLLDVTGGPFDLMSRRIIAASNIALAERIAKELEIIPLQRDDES
Experiment: qHTS Assay for Identifying the Cell-Membrane Permeable IMPase Inhibitors;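 also: higher means more IMPase inhibition seen as more IP1 and lower FRET ratio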
Details: CHO-M1 cells, HTRF TR-FRET ratio; series mostly up to 46.1 µM
Text: NCGC IMPase Assay Overview
Lithium has been widely used for the treatment of bipolar disorder. But lithium has a narrow therapeutic index and it can cause side effects such as thirst, weight gain, tremor, polyuria and memory problems. Although the mechanism for lithium action in treatment of bipolar disorder is still not fully understood, inhibition of inositol monophosphatase (IMPase) and the subsequent depletion of the inositol pool in living cells have been implicated as the primary therapeutic benefit of lithium therapy. Therefore, a selective IMPase inhibitor with reduced side effects might be a good drug candidate to replace lithium for the treatment of bipolar disorder. Several IMPase inhibitors have been discovered previously. However, they are not suitable for therapeutic use because of their poor cell membrane penetrability or oral bioavailability; the development of new cell-permeable IMPase inhibitors is needed.
IMPase catalyzes the hydrolysis of inositol-1-phosphate (IP1) to release free inositol. Binding of an agonist to a Gq coupled GPCR results in the activation of PLC, which hydrolyzes the PIP2 to form inositol-1,4,5-trisphosphate (IP3) and diacyl glycerol (DAG). While DAG activates protein kinase C (PKC), IP3 triggers the elevation of intracellular free Ca2+. The IP3 is very rapidly inactivated by hydrolysis to IP2, IP1 and then inositol by a series of enzymes including IMPase. Free inositols are used for synthesis of PI and thus start another inositol cycle.
To identify new cell-permeable IMPase inhibitors, we developed a cell-based IMPase assay in which the cytosolic IP1 is measured by a time-resolved fluorescence resonance energy transfer (TR-FRET) assay. In this assay, an IP1 specific antibody is used to detect the labeled IP1 tracer. When the cell lysate contains the elevated IP1 due to the inhibition of IMPase, the TR-FRET between the labeled antibody and IP1 tracer is disrupted resulting in a reduction in the total signal. Since the TR-FRET is used, this cell-based assay is a homogenous assay without cell wash and medium change that is suitable for assay miniaturization and HTS.
NCGC IMPase Assay Protocol Summary
A Chinese hamster ovary (CHO) cell line stably expressing the M1 receptor (CHO-M1) was obtained from ATCC and maintained in F-12 Kaighn's media (Invitrogen, Carlsbad, CA, 21127) supplemented with 10 % FBS, 100 units/ml penicillin, 100 ug/ml streptomycin and 250 ug/ml geneticin at 37C, 5% CO2 in a humidified atmosphere. Before the assay, aliquots of cells were frozen and stored at -135C. The assay was performed in 1536-well format. Data are reported for both the ratio of the two emission wavelengths, and also for the component 'donor' channel, Em2=620. […] AC50 values were determined from concentration-response data modeled with the standard Hill equation.
IMPase 1536-well assay protocol:
(1) Plate 4 ul/well (2000 cells) of cell suspension from frozen CHO-M1 Cells in white, tissue culture treated 1536-well plates that are cultured at 37C, 5 % CO2 for 16 to 30 hours.
(2) Add 23 nl/well of compound in DMSO solution. The final titration for each compound was between 0.6 nM and 46 uM.
(3) Add 1 ul of carbachol (50 uM in stimulation buffer containing10mM HEPES, 1mM CaCl2, 0.5 mM MgCl2, 4.2 mM KCl, 146 mM NaCl, 5.5 mM glucose, 50mM LiCl, pH 7.4.
(4) Incubation at 37C, 5 % CO2 for 30 min.
(5) Add 1 ul/well of d2-conjugated IP1 (d2-IP1) and 1 ul/well of Eu+ cryptate conjugated anti-IP1 antibody (Eu+-Ab) prepared in the cell lysis buffer, both from the IP-One kit (Cisbio, MA).
(6) Incubate at room temperature for 10 minutes.
(7) Detect the assay plate (Ex = 320, Em1 =665 and Em2 620) in a ViewLux plate reader.
inositol monophosphatase, IMPase, IMPase inhibitor, lithium, bipolar disorder, IP-One, HTRF, qHTS, NIH roadmap, NCGC
Note: In the gene ID and protein GI references for this assay, rat IMPase is referenced instead of hampster as hamster accession numbers were not available.

outcome, inactive:
O=C(Nc1ccc(O)c(-c2nc3ccccc3o2)c1)c1ccc(-c2cccc(Cl)c2)o1
CC1CCCCN1CC(=O)N1CCCc2c1c(=O)oc1ccc(OCc3ccccc3)cc21 (configuration not stated)
COc1ccc(C2(Nc3cccc(F)c3)C(=O)c3ccccc3C2=O)cc1
Cc1ccc(C(=O)CSc2nc(-c3ccccc3)nc3c2CCCC3)c(C)c1
CCOc1ccc(S(=O)(=O)N/N=C(\C)c2ccc(Cl)c(Cl)c2Cl)cc1
Cc1ccc(C(=O)CC2(O)C(=O)N(CCc3ccccc3)c3ccc(Br)cc32)cc1 (configuration not stated)
COc1ccc2oc(-c3cccc(NC(=O)CSc4ccc(Cl)cc4)c3)nc2c1
CCCC(=O)Nc1ccc2oc(-c3ccc(O)c(Br)c3)nc2c1
COc1cccc(C(=O)Nc2ccc3oc(-c4ccc5ccccc5c4)nc3c2)c1
Cc1cccc(C(CC(=O)NCC2(c3ccccc3)CCCC2)c2ccccc2)c1O (configuration not stated)
Cc1ccc(OCC(=O)Nc2ccccc2Sc2ccc(Cl)cc2)c([N+](=O)[O-])n1
CN(C(=O)CSc1nnc(-c2n[nH]c3ccccc23)o1)c1ccccc1
CC(=O)NC(Cc1ccccc1)C(=O)NC1CCN(c2ncccc2[N+](=O)[O-])CC1 (configuration not stated)
COc1ccc(/C=C/C(=O)OCC(=O)NCc2cccs2)cc1OC
COc1ccc(S(=O)(=O)Nc2cc3c(C(=O)OC(C)C)c(C)oc3c3ccccc23)cc1
CCOC(=O)c1c(C)oc2ccc(N(C(=O)c3ccncc3)S(=O)(=O)c3ccc(CC)cc3)cc12
CCCCOC(=O)/C(C#N)=C/c1ccc(-c2cccc(C(F)(F)F)c2)o1
CCc1ccccc1NC(=O)CSc1nc(C)c(C(=O)Nc2ccccc2)c(-c2ccc(Cl)cc2)c1C#N
Oc1ccccc1-c1nc(/C=C/c2ccc(F)cc2)no1
COc1ccc(NC(=O)CSC2=Nc3ccccc3C3=NC(CC(=O)NCc4ccccc4OC)C(=O)N23)cc1Cl (configuration not stated)
COc1ccc(C(C(=O)NC2CCCCC2)N(C(=O)CCl)c2ccccc2Cl)cc1 (configuration not stated)
COc1ccc(S(=O)(=O)NCCc2cc3ccc(C)c(C)c3[nH]c2=O)cc1
COc1ccc2c(CN3CCN(S(=O)(=O)c4cccs4)CC3)cc(=O)oc2c1
CC(=O)Nc1ccc(NC(=O)CSc2nnc3c4cc(Br)ccc4n(C)c3n2)cc1
CCc1ccccc1NS(=O)(=O)c1ccc2nc(-c3ccccc3)[nH]c2c1
COC(=O)c1ccc(-c2nc3cc(NC(C)=O)ccc3o2)cc1
CCCOc1ccc(NC(=O)C2OC3OC(C)(C)OC3C3OC(C)(C)OC23)cc1 (configuration not stated)
O=C(Nc1nnc(SCc2ccccc2Cl)s1)c1cccc([N+](=O)[O-])c1
CC1=C(C(=O)OCc2ccc(C)cc2)C(c2c(Cl)cccc2Cl)CC(=O)N1 (configuration not stated)
CC(C)Cn1c(-c2ccc(S(=O)(=O)N3CCOCC3)cc2)csc1=Nc1cc(Cl)ccc1Cl
CN(Cc1cccs1)C(=O)Cc1c[nH]c2ccccc12
CCC(C)c1ccc2oc(-c3ccc(NC(=O)c4cc5ccccc5o4)cc3)nc2c1 (configuration not stated)
Cc1cc2nc(-c3ccc(NC(=O)c4cc5ccccc5o4)cc3)oc2cc1C
COc1cc(C2c3c(oc4ccccc4c3=O)C(=O)N2c2nc(C)c(C)s2)ccc1O (configuration not stated)
COc1ccc(C)cc1N(CC(=O)N1CCC(C)CC1)S(=O)(=O)c1ccc(C)cc1
Cc1ccc(-c2cc(C(F)(F)F)c(C#N)c(SCC(=O)Nc3ccccc3)n2)cc1
CN(C)c1ccc(/C=N/N(Cc2ccccc2)c2ccccc2)cc1
CC(=O)NC1C(Oc2ccc(C)cc2)OC2COC(c3ccco3)OC2C1O (configuration not stated)
COCCNC(=O)CSc1nc(-c2ccccc2)[nH]c1-c1ccc(C)cc1
CCOc1ccc(/C=N/NC(N)=S)cc1
O=C(CSc1nc(-c2cccc(F)c2)[nH]c1-c1ccccc1)Nc1ccc2c(c1)OCO2
CCc1cccc(C)c1Nc1c(-c2ccc(N(C)C)cc2)nc2ncccn12
Cc1nnc(SCC(=O)N2CCOCC2)[nH]c1=O
Cc1cc([N+](=O)[O-])ccc1NC(=O)C1CCCO1 (configuration not stated)
CCCn1c(NCc2ccc(N(CC)CC)cc2)nc2ccccc21
COc1ccc(Cl)cc1NC(=O)NCC1CCN(Cc2ccccc2F)CC1
Cc1cc2ccccc2n1CCNC(=O)c1ccc(F)cc1
CN(C)CCCO/N=C(\c1ccccc1)c1ccncc1
CCCCNC(=O)CSc1nc2ccc(NC(=O)CSc3nnc(N)s3)cc2s1
CCOC(=O)c1cc(NC(=O)c2ccc(F)cc2)c(=O)n2c1oc1ccccc12
Cn1c(=O)[nH]c(=O)c2c1nc(NCCc1ccccc1)n2Cc1ccc(F)cc1
COc1ccc(NC(=O)c2ccco2)cc1NC(=O)COc1ccc(C)c(C)c1
CCN(c1ccc(NC(=O)COC(=O)CCc2nc3ccccc3n2-c2ccccc2)cc1)C(C)C
COC(=O)c1c(NC(=O)CN2C(=O)NC(CCc3ccccc3)C2=O)sc2c1CCCCC2 (configuration not stated)
Cn1c(=O)c2c(nc(NCCc3ccccc3)n2Cc2ccccc2Br)n(C)c1=O
COc1ccccc1CNC(=O)CN1CCC(n2cnc3cc(F)ccc32)CC1
Cc1ccc(NC2=C(c3ccc(C(F)(F)F)cc3)C(=O)c3ccccc32)cc1F
CCOC(=O)c1cnc2c(C)cc(C)cc2c1Nc1ccc(N2CCOCC2)cc1
CC(=O)Nc1ccc(Nc2c([N+](=O)[O-])cc(S(C)(=O)=O)cc2[N+](=O)[O-])cc1
COc1cccc(NC(=O)C(Sc2nc3ccccc3c(=O)n2CC(C)C)c2ccccc2)c1 (configuration not stated)
CC(C)c1ccc(S(=O)(=O)Nc2ccc(O)c(Sc3nc4ccccc4s3)c2)cc1
COc1ccc(CCNC(=O)CSc2nc(-c3ccc(OC)c(OC)c3)ccc2C#N)cc1
COc1ccc(C(=O)COC(=O)CCCC(=O)Nc2cc(C(F)(F)F)ccc2Cl)cc1
COc1cc(C(=O)N(Cc2ccc(C(C)C)cc2)C2CCS(=O)(=O)C2)cc(OC)c1OC (configuration not stated)
CCCC(=O)Nc1cc2nn(-c3ccccc3)nc2cc1C
Cc1ccc2oc3c(c(=O)c2c1)C(c1ccc(O)cc1)N(Cc1ccc2c(c1)OCO2)C3=O (configuration not stated)
Cc1[nH]c2ccccc2c1/C=N/NC(=O)CNC(=O)c1ccc2c(c1)OCO2
Cc1ccccc1NC(=O)CSC1=NCCN1
COc1ccccc1OCCCn1c(-c2ccc(Cl)cc2)nc2ccccc2c1=O
Cc1cc(C)c[n+](-c2nc3ccccc3nc2[N-]S(=O)(=O)c2cccs2)c1
CC1CCCN(Cc2c(O)ccc3c(=O)c(Oc4ccc(C(C)(C)C)cc4)c(C(F)(F)F)oc23)C1 (configuration not stated)
CCn1c(=O)c(=O)n(CC)c2cc(N3CCCCC3)c(NC(=O)c3cccc(F)c3)cc21
COc1cccc(CNC(=O)CCc2nc(-c3ccc(C)cc3)no2)c1
COc1cc(OC)c(C2C=C(C(=O)O)Nc3ncnn32)cc1OC (configuration not stated)
CCCn1c(N)c(C(=O)CSc2nnc(-c3cccnc3)n2-c2ccc(C)cc2C)c(=O)[nH]c1=O
CCCCCC(=O)NC(=S)NNC(=O)c1ccc([N+](=O)[O-])cc1
CCOC(=O)c1c(-c2ccc(OC)cc2)oc2ccc(OCc3ccc(C(=O)OC)cc3)cc12
CC(C)c1ccc(OCC(=O)N(Cc2ccc(N(C)C)cc2)C2CCS(=O)(=O)C2)cc1 (configuration not stated)
CCN(C(=O)Cn1cc(S(=O)(=O)N2CCN(c3ccccc3F)CC2)c2ccccc2c1=O)c1ccc(C)c(C)c1
Cc1nn(Cc2ccc(Cl)cc2)c(Cl)c1/C=N/NC(=O)CNc1ccccc1F
CC(C)(C)c1ccc(C(=O)NCc2nnc(SCC(=O)N3CCCc4ccccc43)n2-c2ccccc2)cc1
COc1ccccc1N1CCN(CC(=O)NC(=O)NCc2ccco2)CC1
CC(=O)N1CCN(CC(=O)Nc2ccc(SC(F)F)cc2)CC1
Cc1ccc(Cl)cc1NC(=O)/C(C#N)=C\c1cn(Cc2ccc(F)cc2)c2ccccc12
COc1ccc(NS(=O)(=O)c2ccc(NC(=S)NC(=O)/C=C/c3ccc(C)cc3)cc2)nn1
N#CCOc1ccc(C2=NO[C@@H]3[C@@H]4C[C@@H]([C@H]5C(=O)N(c6ccc7c(c6)OCO7)C(=O)[C@@H]45)[C@H]23)cc1
Cc1ccc(S(=O)(=O)c2nc(-c3cccs3)oc2N2CCCCC2)cc1
CCCCn1c(=O)c(CCC(=O)OCC(=O)Nc2ccc(C)c(Cl)c2)nc2ccccc21
Cc1c(Cl)cccc1NC(=O)Cn1cc(C(=O)c2cccs2)c2ccccc21
O=C(CCc1ccc(S(=O)(=O)N2CCOCC2)cc1)NN=C1CCCCCCC1
Cc1ccc(CN2C(=O)SC(Nc3ccccc3)C2=O)cc1 (configuration not stated)
COc1ccc(CCNC(=O)/C(C#N)=C2\N=C(NC(=O)c3cccs3)c3ccccc32)cc1
CCc1c(C)sc(NC(=O)C2c3ccccc3Oc3ccccc32)c1C(=O)OC(C)C
COc1ccc(/C(C)=N/Nc2cc(C(F)(F)F)ccc2Cl)c(OC)c1
Cc1ccccc1-c1nc2cc(NC(=O)c3cccc(OCCC(C)C)c3)ccc2o1
CCCc1c(C)nc2c(Br)cccc2c1Cl
CCCCCNC(=O)c1cccnc1SCC(=O)Nc1ccccc1OC
